miR-122 inh: miR-122 sensor activation; Huh7 psiCHECK-miR122 Renilla luciferase sensor, 48 h; activation, % at 12.5 µM; 0.14% of 340,000 active;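 active = mean activation of 30% or more, with every replicate also reaching 30%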;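 also: 0% = median of neutral control wells and 100% = median of positive control wells; higher luciferase signal means stronger suppression of miR-122 activity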
Starred values were filed as active, the others as inactive. The sample as a whole holds a higher share of hits than the screen did.

SMILES | miR-122 inh
COCC(=O)N(C)C[C@@H]1Oc2ncc(C#Cc3ccccc3OC)cc2C(=O)N([C@H](C)CO)C[C@H]1C | 1
COCC#Cc1cnc2c(c1)C(=O)N([C@@H](C)CO)C[C@@H](C)[C@H](CN(C)C(=O)Nc1c(C)noc1C)O2 | 5
C[C@@H]1CN([C@H](C)CO)S(=O)(=O)c2ccc(C#Cc3ccc(F)cc3)cc2O[C@H]1CN(C)S(C)(=O)=O | 3
COc1ccc(CN(C(=O)c2ccc(-c3ccccc3)[nH]2)C(C(=O)NCC2CCCO2)c2ccc(C)o2)cc1 (configuration not stated) | -230
COc1cccc(-c2cnc3c(c2)C(=O)N([C@H](C)CO)C[C@@H](C)[C@@H](CN(C)Cc2cccnc2)O3)c1 | 2
Cc1ccc(CN2CCSc3ccc(C(=O)NCc4ccco4)cc32)cc1 | -100
COc1ccc(C#Cc2ccc3c(c2)O[C@H](CN(C)C(=O)CN2CCOCC2)[C@@H](C)CN([C@@H](C)CO)S3(=O)=O)cc1 | 43*
C[C@@H]1CN([C@@H](C)CO)C(=O)Cc2cc(NC(=O)Nc3ccc(C(F)(F)F)cc3)ccc2O[C@H]1CN(C)CC1CCCCC1 | 31*
C[C@H]1CN([C@@H](C)CO)S(=O)(=O)c2ccc(-c3ccc(C(=O)N(C)C)cc3)cc2O[C@@H]1CN(C)C(=O)C1CCOCC1 | -9
CO[C@@H]1CN(C)C(=O)c2ccc(NC(=O)NC(C)C)cc2OC[C@H](C)NC[C@@H]1C | -57
COc1ccc(C#Cc2ccc3c(c2)O[C@@H](CN(C)C(=O)NC2CCCCC2)[C@H](C)CN([C@H](C)CO)S3(=O)=O)cc1 | -23
C[C@H](CO)N1C[C@H](C)[C@@H](CN(C)C(=O)c2ccncc2)Oc2cc(C#C[C@@H](C)O)ccc2S1(=O)=O | -7
CN1C(=O)c2cc(NC(=O)c3ccc(C(F)(F)F)cc3)ccc2OC[C@@H]2O[C@H](CC(=O)NCc3ccc4c(c3)OCO4)CC[C@@H]21 | 33*
CC(C)CC#Cc1cnc2c(c1)C(=O)N([C@@H](C)CO)C[C@H](C)[C@@H](CN(C)C(=O)Nc1cccc(F)c1)O2 | 5
CCCNC(=O)N(C)C[C@@H]1Oc2ncc(C#CCC3CCCC3)cc2C(=O)N([C@H](C)CO)C[C@@H]1C | 7
CCC(=O)Nc1ccc2c(c1)OC[C@H](C)N(C(=O)CN1CCOCC1)C[C@H](C)[C@H](OC)CN(C)C2=O | 4
C[C@@H]1CN([C@@H](C)CO)C(=O)c2cc(C#CC(C)(C)O)cnc2O[C@H]1CN(C)C(=O)C1CC1 | 2
COCC(=O)N(C)C[C@H]1Oc2cc(Br)ccc2S(=O)(=O)N([C@@H](C)CO)C[C@H]1C | 7
C[C@@H]1CN([C@H](C)CO)C(=O)c2cc(NC(=O)Nc3cccc4ccccc34)ccc2O[C@@H]1CN(C)C(=O)Nc1ccccc1 | -90
C[C@H](CO)N1C[C@H](C)[C@@H](CN(C)CC2CCOCC2)Oc2ncc(-c3cncnc3)cc2C1=O | 4
CCCC#Cc1ccc2c(c1)O[C@@H](CN(C)C(=O)c1cccnc1)[C@@H](C)CN([C@@H](C)CO)S2(=O)=O | -12
C=CCNC(=S)NNC(=O)Cn1c(-c2ccccc2)cc(=O)n2ncnc12 | 34*
O=C(Nc1ccc(OC(F)F)cc1)Nc1cccc(C(F)(F)F)c1 | 44*
COCC#Cc1ccc2c(c1)O[C@H](CN(C)C(=O)COC)[C@H](C)CN([C@H](C)CO)S2(=O)=O | 13
CCCC#Cc1ccc2c(c1)O[C@@H](CN(C)C(=O)c1cccnc1)[C@H](C)CN([C@@H](C)CO)S2(=O)=O | -18
SMILES | miR-122 inh
COCC(=O)Nc1ccc2c(c1)C(=O)N(C)[C@@H]1CC[C@@H](CC(=O)NC3Cc4ccccc4C3)O[C@@H]1CO2 | 37*
C[C@H](CO)N1C[C@H](C)[C@H](CN(C)Cc2ccccn2)Oc2cc(-c3cncnc3)ccc2S1(=O)=O | 10
C[C@H]1CN([C@@H](C)CO)C(=O)c2cc(/C=C/c3ccccc3)cnc2O[C@@H]1CN(C)C(=O)Nc1ccccc1F | 0
CCNC(=O)Nc1ccc2c(c1)C(=O)N(C)[C@H]1CC[C@H](CC(=O)Nc3cccc(F)c3)O[C@@H]1CO2 | 67*
CC(C)C#Cc1cnc2c(c1)C(=O)N([C@@H](C)CO)C[C@@H](C)[C@H](CN(C)C(=O)c1ccccc1)O2 | 7
C[C@H]1CN([C@@H](C)CO)C(=O)c2cc(C#Cc3ccccn3)cnc2O[C@H]1CN(C)C(=O)c1cnccn1 | -2
C[C@H](CO)N1C[C@H](C)[C@@H](CN(C)Cc2cncnc2)Oc2cc(-c3ccncc3)ccc2S1(=O)=O | -6
C/C=C/c1cnc2c(c1)C(=O)N([C@H](C)CO)C[C@H](C)[C@@H](CN(C)S(=O)(=O)c1cccs1)O2 | -1
C[C@@H]1CN([C@H](C)CO)C(=O)c2cccc(N(C)C)c2O[C@H]1CN(C)C(=O)Nc1ccccc1 | -124
CCCN1C[C@H](C)[C@H](OC)CN(C)C(=O)c2ccc(NC(=O)COC)cc2OC[C@H]1C | 3
C[C@H](CO)N1C[C@H](C)[C@H](CN(C)C(=O)Nc2ccc3c(c2)OCO3)Oc2ncc(-c3ccccc3)cc2C1=O | 1
